# KCNQ2 pot – potentiators of rat KCNQ2 potassium channel; CHO-K1 KCNQ2, FluxOR thallium flux fluorescence; hits give high values; B-score at 10 µM; 0.54% of 310,000 active; AID 2239, 2010;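 active = fluorescence ratio B-score at least 3 SD of library B-scores, with initial fluorescence B-score within 3 of them, cut at about 5.3 in these data; same plate scores as AID 2156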;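 note: B-score of peak minus minimum over baseline fluorescence ratio after K+ and Tl+ stimulus; positive B-score means potentiation of KCNQ2 with more thallium influx and brighter signal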
# KCNQ2 inh – rat KCNQ2 potassium channel inhibitors, primary screen, cell-based, CHO-K1, FluxOR thallium flux, B-score; Potassium voltage-gated channel subfamily KQT member 2 (Rattus norvegicus), O88943; 20 min; hits give low values; B-score at 10 µM; 1.1% of 310,000 active;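 active = fluorescence ratio B-score at most minus 3 library SDs, with starting brightness B-score within 2 library SDs, cut at about -5.5 in these data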
# Kir21 confirm – mouse Kir2.1 channel blockers, retest, confirmation, cell-based, FluxOR thallium flux, duplicate; Kir2.1-expressing cells, FluxOR thallium flux fluorescence; hits give low values; shares compounds with KCNQ2 pot; Tl flux remaining, % of negative control (hits give low values), % at 10 µM; 41% of 2,300 active; AID 2032, 2009;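 active = Primary-screen hit whose thallium flux fell at least 3 control SD below untreated wells in both duplicates, with normal baseline fluorescence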
# Target sequence (P35561 whole entry, looked up): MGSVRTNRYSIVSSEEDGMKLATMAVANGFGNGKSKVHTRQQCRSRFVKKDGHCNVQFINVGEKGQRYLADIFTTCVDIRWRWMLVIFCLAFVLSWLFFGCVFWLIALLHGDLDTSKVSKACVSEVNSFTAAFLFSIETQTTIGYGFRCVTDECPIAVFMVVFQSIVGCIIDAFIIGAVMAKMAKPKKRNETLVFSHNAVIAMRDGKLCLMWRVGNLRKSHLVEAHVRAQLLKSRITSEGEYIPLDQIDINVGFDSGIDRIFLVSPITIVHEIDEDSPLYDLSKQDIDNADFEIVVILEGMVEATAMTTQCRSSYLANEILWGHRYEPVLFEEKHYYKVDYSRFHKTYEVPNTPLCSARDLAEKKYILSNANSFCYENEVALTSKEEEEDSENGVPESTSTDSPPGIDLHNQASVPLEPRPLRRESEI
# HEK293 Tl flux – alters thallium flux in parental HEK293 cells, Kir2.1 counter-screen; shares compounds with KCNQ2 pot; FluxOR thallium flux fluorescence; 0% = unstimulated blank wells; FluxOR signal as % of negative control (100 = no effect), % at 10 µM; 19% of 2,300 active; AID 2105;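 active = dye signal at least 3 control SD above or below untreated wells in both duplicates, raw fluorescence within 3, either direction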;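 note: percent is based on the flux ratio of peak minus minimum fluorescence over baseline F0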
# CHO-K1 Tl ctr – nonspecific thallium flux increase in parental CHO-K1, confirmation, counter-screen for KCNQ2 potentiator project, cell-based, FluxOR thallium flux, duplicate. 43% of 1,200 active. parental CHO-K1 cells, FluxOR thallium flux fluorescence; zero = vehicle mean+3SD, 100% = vehicle-minus-blank window. shares compounds with KCNQ2 pot. activity increase over 3SD of controls, % at 10 µM;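 active = signal rise of at least 3 SD above the untreated control mean, in both duplicate wells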;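 note: counter screen of KCNQ2 potentiator hits so any rise reflects channel-independent effects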
# KCNQ1 pot spec – human KCNQ1 channel potentiation off-target, confirmation, selectivity assay for KCNQ2 potentiator project, cell-based, CHO, FluxOR thallium flux | activation over 3SD threshold, % at 10 µM | shares compounds with KCNQ2 pot | 28% of 1,200 active | CHO KCNQ1 stable, FluxOR thallium flux fluorescence; beyond 3SD, as % of vehicle-control signal;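 active = fluorescence ratio rise of at least 3 SD of vehicle wells above their mean, in both replicate wells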
# KCNQ2 pot conf – rat KCNQ2 channel potentiators, confirmation, cell-based, CHO, FluxOR thallium flux, duplicate. shares compounds with KCNQ2 pot. CHO-KCNQ2 cells, FluxOR thallium flux fluorescence. potentiation, less the hit threshold, % at 10 µM. 68% of 1,200 active;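 active = fluorescence ratio rising 3 SD or more over the vehicle control mean in both replicates, plus primary screen hit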;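 note: peak minus minimum thallium fluorescence divided by baseline after K/Tl stimulus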
# Kir2-1 sel – mouse Kir2.1 channel activation off-target, confirmation, selectivity assay for KCNQ2 potentiator project, cell-based, HEK293, FluxOR thallium flux; shares compounds with KCNQ2 pot; HEK293 Kir2.1, FluxOR thallium flux fluorescence; activity over 3SD threshold, % at 10 µM; 2% of 1,200 active; AID 2345, 2010;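 active = fluorescence ratio rise of at least 3 SD above the vehicle-control mean, seen in both replicates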
# KCNQ2 W236L pot – potentiators of retigabine-insensitive KCNQ2 W236L, mechanism study for KCNQ2 potentiator project, cell-based, rat KCNQ2 W236L, CHO, automated patch clamp; shares compounds with KCNQ2 pot; 10% of 940 active; automated patch clamp current; current increase over 3SD of negative controls (%), hits give high values, % at 25 µM;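 active = current increase at least 3 SD of the untreated controls above them in both duplicate recordings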
# Numbers stand for hits; i = inactive; nt = not tested or not shown. Shown are actives, neighbours in structure and some others; about 1.6% of the full set was active somewhere.
SMILES,KCNQ2 pot,KCNQ2 inh,Kir21 confirm,HEK293 Tl flux,others
COc1ccc(/C=C/C(=O)N2CCCc3ccccc32)c(OC)c1,nt,i,nt,nt,
Cc1cc(C(=O)CCC(=O)NCC2COc3ccccc3O2)c(C)s1 (configuration not stated),nt,i,nt,nt,
O=C(NC1CCCC1)c1cc(COc2ccc3ncccc3c2)on1,i,i,nt,nt,
CCOc1ccc(NC(=S)N(C)C)cc1,i,i,nt,nt,
CCN1CCN(CCCNC(=O)c2ccc(/C=C3/Sc4ccccc4N(Cc4ccccc4F)C3=O)cc2)CC1,nt,i,nt,nt,
COC(=O)C1=C(Cn2cnc3ccccc32)NC(=O)NC1c1cc(C)ccc1C (configuration not stated),i,i,nt,nt,
Cc1ccc(-c2cc(-c3n[nH]c(=S)o3)c3ccccc3n2)cc1,13.8,i,i,485.5%,CHO-K1 Tl ctr=47.4;KCNQ1 pot spec=i;KCNQ2 pot conf=167.5;Kir2-1 sel=i;KCNQ2 W236L pot=i
Oc1c(Cl)cc(Cl)cc1Sc1cc(Cl)cc(Cl)c1O,44.7,i,i,375.0%,CHO-K1 Tl ctr=47.1;KCNQ1 pot spec=i;KCNQ2 pot conf=222.7;Kir2-1 sel=i;KCNQ2 W236L pot=i
Cc1ccc(N/C=C/C(=O)c2cccs2)cc1C,nt,i,nt,nt,
O=C(c1ccco1)N1CCN(C(c2cccs2)c2nnnn2C2CCCCC2)CC1 (configuration not stated),i,i,nt,nt,
Cc1cc(C)c2cccc(N)c2n1,nt,i,nt,nt,
Cc1nc(NC(=O)CSc2nnc(C3CC3)n2C)sc1C,nt,i,nt,nt,
Fc1c(CSC(=S)N2CCOCC2)cccc1CSC(=S)N1CCOCC1,nt,i,nt,nt,
CCN(c1ccccc1)S(=O)(=O)c1cc(C(=O)O)ccc1C,nt,i,nt,nt,
CCS(=O)(=O)N1CCCC(C(=O)NCc2cccc(OC)c2)C1 (configuration not stated),i,i,nt,nt,
O=C(NNC(=O)c1cc(O)c(O)c(O)c1)NC1CCCCC1,i,i,nt,nt,
COc1ccc(C2NC(=O)N(CCCC(=O)O)C(C)=C2C(=O)OCc2ccccc2)cc1 (configuration not stated),i,i,nt,nt,
Cc1cc(N2CCCC2)ccc1NC(=O)COc1cccc(C(F)(F)F)c1,6.4,i,i,i,CHO-K1 Tl ctr=i;KCNQ1 pot spec=i;KCNQ2 pot conf=6.0;Kir2-1 sel=i;KCNQ2 W236L pot=i
CC(C)CN(Cc1c(O)ccc2ccccc12)CC(C)C,6.48,i,i,i,CHO-K1 Tl ctr=i;KCNQ1 pot spec=i;KCNQ2 pot conf=i;Kir2-1 sel=i
COc1ccc(C(=O)NC2CCSc3ccccc32)cc1S(=O)(=O)N1CCOCC1 (configuration not stated),i,i,nt,nt,
CC1CCc2c(sc(NS(=O)(=O)c3ccccc3)c2C(=O)OC(C)C)C1 (configuration not stated),i,i,i,i,
CCc1cc(CNC(=O)C2CCC(=O)N(CCc3cccc(F)c3)C2)on1 (configuration not stated),nt,i,nt,nt,
Fc1cccc(-n2cc(-c3ccccc3)c3c(=S)nc[nH]c32)c1,i,i,nt,nt,
O=C(NC(NC(=S)Nc1ccc(Cl)cc1Cl)C(Cl)(Cl)Cl)c1cccc([N+](=O)[O-])c1 (configuration not stated),nt,i,nt,nt,
COc1ccccc1CNCC(c1ccccc1)c1ccccc1,nt,i,48%,i,
O=C(/C=C/c1ccccc1)n1cnnc1SC/C=C/c1ccccc1,nt,i,i,i,
COc1cc(/C=C/c2ccc3cccc(O)c3n2)cc(OC)c1OC,5.31,i,i,i,CHO-K1 Tl ctr=8.5;KCNQ1 pot spec=0.7;KCNQ2 pot conf=i;Kir2-1 sel=i
CCN1CCc2nc3ccccc3c(C(=O)Nc3ccc(NC(C)=O)cc3)c2C1,i,i,nt,nt,
